# A selection: hits, their analogues and other compounds. The true share with any hit is near 2.8%.
# SENP6 block: blocks the human protease SENP6. inhibition, % at 10 µM. Q9GZR1. AID 2599. Recombinant SENP6 catalytic domain, aminoluciferin luminescence. hit rate 1.8% among 330,000;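 active means inhibition above about 50% at the single tested dose, limit read from the data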
# Target sequence (Q9GZR1 628-1112 limits assumed): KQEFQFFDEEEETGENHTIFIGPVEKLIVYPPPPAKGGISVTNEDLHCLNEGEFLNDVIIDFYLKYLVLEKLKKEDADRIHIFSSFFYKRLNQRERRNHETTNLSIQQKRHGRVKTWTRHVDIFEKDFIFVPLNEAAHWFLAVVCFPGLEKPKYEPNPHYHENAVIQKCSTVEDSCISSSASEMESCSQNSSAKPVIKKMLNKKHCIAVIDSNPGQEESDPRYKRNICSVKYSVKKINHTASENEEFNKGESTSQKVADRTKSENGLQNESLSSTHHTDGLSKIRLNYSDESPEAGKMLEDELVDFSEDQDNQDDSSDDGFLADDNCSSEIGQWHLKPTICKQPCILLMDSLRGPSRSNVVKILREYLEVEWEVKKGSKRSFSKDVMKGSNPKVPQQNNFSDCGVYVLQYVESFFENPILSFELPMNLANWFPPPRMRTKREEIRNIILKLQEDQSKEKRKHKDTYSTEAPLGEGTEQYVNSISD
# Platelet DG rel: modulates dense granule release in human platelets; human platelet-rich plasma, SFLLRN dense granule ATP release, luminescence; inhibition, %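 (compounds screened at 7.5 µM in platelet-rich plasma)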; hit rate 0.22% among 300,000; AID 1663;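 active means mean replicate score, as percent of positive control, at or above 50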
# HSP90 refold inh: HSP90 refolding inhibition in rabbit reticulocyte lysate; luciferase refolding luminescence, 3 h; inhibition, % at 5.6 µM; hit rate 0.91% among 290,000;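 active means inhibition above the screen-wide mean plus 3 SD, computed separately per campaign, cut at about 16% in these data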;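 further: inhibitors lower the luminescence because luciferase stays unfolded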
# SENP8 block-1: blocks the human protease SENP8. AID 2540. purified SENP8, Z-RLRGG-aminoluciferin cleavage, luminescence. inhibition, % at 10 µM. Q96LD8. hit rate 1.2% among 330,000; in the data active means inhibition above about 50%
# SENP8 block-2: inhibitors of human SENP8 protease. Q96LD8. recombinant SENP8, Nedd8 substrate fluorescence. inhibition, % at 20 µM. hit rate 0.64% among 360,000. AID 602440; in the data active means inhibition mostly above about 40%, no sharp cut-off; inactive means mostly below about 27%
# SENP7 block: SENP7 protease inhibition. recombinant SENP7, Z-RLRGG-aminoluciferin luminescence, 40 min. inhibition, % at 5 µM. hit rate 1.5% among 330,000;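 active means inhibition above about 50% at the single test dose, limit read from the data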
# A number is an active result; – = inactive; · = no result shown.
SMILES,SENP6 block,Platelet DG rel,HSP90 refold inh,SENP8 block-1,SENP8 block-2,SENP7 block
O=C(COc1ccc(Cl)cc1Cl)NC(=S)Nc1ccccc1C(=O)O,64,–,–,59,·,–
CC1CCCC(NC(=O)COC(=O)c2ccccc2[N+](=O)[O-])C1C (stereo unspecified),–,–,–,–,–,–
Cc1ccc(S(=O)(=O)/N=C2\C=C(NS(=O)(=O)c3ccccc3)C(=O)c3ccccc32)c(C)c1,·,·,·,·,49.6,·
CC(C)CN(C(=O)c1cccc(S(=O)(=O)N2CCN(Cc3ccccc3)CC2)c1)C1CCS(=O)(=O)C1 (stereo unspecified),–,–,·,–,–,–
COCOc1cccc(CN2CCC2(C)C(=O)Nc2ccc(OC)c(OC)c2)c1 (stereo unspecified),·,·,·,·,–,·
CC1CCCC(NC(=O)CN2C(=O)NC(c3ccccc3)(c3ccccc3)C2=O)C1C (stereo unspecified),–,·,·,–,–,–
CCC(NC(=O)CSc1nnnn1C1CC1)c1ccc(Br)cc1 (stereo unspecified),–,·,·,–,–,–
CCn1c(=O)c(C(=O)CN(C)CC(=O)Nc2ccccc2Br)c(N)n(Cc2ccccc2)c1=O,–,·,·,–,–,–
COc1cccc(/C=N/NC(=O)c2cnn(-c3ccccc3)c2N)c1,83,–,–,71,–,81
OCCCNc1ncnc2c1cnn2-c1ccc(Cl)cc1,–,–,16,–,–,–
COc1cccc2c1nc(C)c1cc(C)oc12,–,–,–,–,–,–
CCCCCC(=O)N1CCCC(c2nc(-c3ccc(OC)cc3)no2)C1 (stereo unspecified),–,–,–,–,–,–
COc1ccccc1/C=C1\SC(=S)N(CCC(=O)N2CCCCC2CCO)C1=O (stereo unspecified),–,–,–,–,51.1,–
CC1=C(C(=O)OCC(C)C)[C@]23C(=O)c4ccccc4[C@@]2(O1)OC(N)=C3C#N,–,–,–,–,–,–
CCOc1ccccc1N1CCN(CC(=O)Nc2ccnn2C2CCCC2)CC1,–,·,·,–,–,–
O=C(c1ccccc1)C1C(=O)c2ccccc2C1=O,–,–,–,–,46,–
Cc1nc2ccccc2cc1C(=O)Nc1ccccc1Cl,–,–,–,–,–,–
Nc1nc(-c2ccccc2)c(N=Nc2ccccc2Cl)s1,–,–,–,–,66,–
CCN(C(=O)C(C)N1C(=O)/C(=C/c2ccco2)SC1=S)C1CCS(=O)(=O)C1 (stereo unspecified),–,–,–,–,48.0,–
CCOc1ccc(C(=O)Nc2ccccc2-c2ccccc2)cc1Cl,–,–,–,–,–,–
COCc1nnc(NC(=O)c2cccs2)s1,–,–,–,–,–,–
O=c1ccc2cc3c([nH]c4ccc(Br)cc43)oc-2c1O,–,–,–,–,101.0,–
COc1cccc2c1C(=O)c1c(O)c3c(c(O)c1C2=O)C[C@@](O)(C(=O)CO)C[C@@H]3OC1CC(N)C(O)C(C)O1 (stereo partly specified),·,·,·,·,94,·
Oc1ccc(-c2cn3ccccc3n2)cc1O,–,–,–,–,–,–
O=C(Nc1ccccc1Cl)C1CCCN(S(=O)(=O)c2ccc(-n3cnnn3)cc2)C1 (stereo unspecified),–,–,–,–,–,–
CSC1=NC=C(C#N)C2=NC(c3c(Cl)cccc3Cl)NN12 (stereo unspecified),·,·,·,·,52,·
COc1ccccc1NC(=O)C1=C(C)NC2=C(C(=O)CC(c3ccc(OC)c(OC)c3)C2)C1c1coc2ccccc2c1=O (stereo unspecified),–,–,16,–,–,–
COc1ccc(N2CCN(C(=O)c3ccc(Cl)c(S(=O)(=O)N4CCCC4)c3)CC2)cc1,–,–,–,–,–,–
O=C(N(c1ccccc1)c1ccccc1)N(c1ccccc1)c1ccccc1,–,–,–,–,–,–
COc1ccc(NC(=S)NC(NC(=O)CCl)C(Cl)(Cl)Cl)c([N+](=O)[O-])c1 (stereo unspecified),–,–,–,–,52,–
